In PubChem BioAssay (NCI) one finds growth data, which are given here for nine compounds.

Some test systems named below: SK-MEL-2 melanoma; EKVX NSCLC; SN12C renal; UO-31 renal; TK-10 renal; ACHN renal; CAKI-1 renal; A498 renal; CCRF-CEM leukemia; RPMI-8226 leukemia; OVCAR-8 ovarian; OVCAR-5 ovarian; OVCAR-4 ovarian; SK-OV-3 ovarian; IGROV1 ovarian; OVCAR-3 ovarian; HS 578T breast; NCI/ADR-RES ovarian.
What all share (test): NCI-60 one-dose screen, 48 h (100 = growth as untreated, 0 = no growth, -100 = all killed)
Holding throughout (settings): 10 µM unless noted

This is part of a sample that, as a whole, favours compounds with a hit. Of some 83,000 tested, about 20% had one in any assay.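 Assay: single dose, 48 h. Readout: percent growth (0 = no net growth; negative = cell death). Active: <10.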 Values without a mark were called inactive. Activity calls are given as the source filed them.

For the compound `Cc1cc(/C=C\c2ccc3ccccc3[n+]2C)c(O)c2ncccc12`, the growth in the assay with SK-MEL-2 melanoma is 35.9%; in the assay on EKVX NSCLC, 18.7%; with SN12C renal it was 3.73% (active); in the assay with UO-31 renal it was 16.8%; in the assay with TK-10 renal it was 23.2%; in the assay with ACHN renal it was 6.11% (active). In addition, the growth is -0.345% (active) with CAKI-1 renal; 30.5% in the assay with A498 renal; 25.6% with CCRF-CEM leukemia; 14% in the assay with RPMI-8226 leukemia; 6.2% (active) in the assay on OVCAR-8 ovarian; 23.9% in the assay with OVCAR-5 ovarian. Also, the growth in the assay with OVCAR-4 ovarian was 7.86% (active); in the assay on SK-OV-3 ovarian it was 20.9%; in the assay with IGROV1 ovarian, -1.34% (active); in the assay with OVCAR-3 ovarian, 25.8%; in the assay with HS 578T breast, 32.9%; in the assay with NCI/ADR-RES ovarian, 32.4%.
On to `CCN1C(=O)N(CC)C2Nn3c(s/c(=C\c4cccc([N+](=O)[O-])c4)c3=O)=NC21` (stereo not drawn), for which the growth with SK-MEL-2 melanoma is 73.3%; in the assay with EKVX NSCLC it was 72.7%; with SN12C renal, 48.6%; in the assay on UO-31 renal, 56.8%; in the assay with TK-10 renal, 17.9%; with ACHN renal, 50.5%. Besides, the growth with CAKI-1 renal is 35.3%; in the assay on A498 renal it was 5.28% (active); in the assay on CCRF-CEM leukemia it was 46%; in the assay with RPMI-8226 leukemia, 64.8%; in the assay on OVCAR-8 ovarian, 44.7%; in the assay on OVCAR-5 ovarian, 45.4%. For the same compound, the growth is 51.7% in the assay on SK-OV-3 ovarian; 53.1% in the assay on IGROV1 ovarian; 9.24% (active) with OVCAR-3 ovarian; 41.3% in the assay with HS 578T breast; 16.1% with NCI/ADR-RES ovarian.
In the case of `Clc1ccc(-c2c3ccc(=[N+]4CCCCC4)cc-3oc3cc(N4CCCCC4)ccc23)cc1`, the growth in the assay with SK-MEL-2 melanoma was -77.4% (active); in the assay on EKVX NSCLC, -66.7% (active); in the assay with SN12C renal, -79.1% (active); in the assay with UO-31 renal, -83.9% (active); in the assay with TK-10 renal, -94.8% (active); in the assay on ACHN renal, -94.4% (active). Also, the growth with CAKI-1 renal is -75.2% (active); in the assay with A498 renal, -97.5% (active); with CCRF-CEM leukemia it was 0.54% (active); in the assay with RPMI-8226 leukemia, -41.9% (active); with OVCAR-8 ovarian, -50.6% (active); with OVCAR-5 ovarian, -90.3% (active). For the same compound, the growth with OVCAR-4 ovarian was -82.5% (active); in the assay with SK-OV-3 ovarian, -95.8% (active); with IGROV1 ovarian, -77% (active); in the assay on OVCAR-3 ovarian, -98.3% (active); in the assay with HS 578T breast, -26.1% (active); with NCI/ADR-RES ovarian it was -65.7% (active).
With `COc1ccc(C2CC(c3cccc(OC)c3)=NN2C(=O)c2cc(OC)c(OC)c(OC)c2)cc1` (stereo not drawn), the growth in the assay on SK-MEL-2 melanoma is 35.9%; in the assay with EKVX NSCLC, 46.5%; in the assay on SN12C renal it was 39.6%; in the assay with UO-31 renal, 27.4%; in the assay on TK-10 renal it was 36.8%; in the assay with ACHN renal, 46.9%. Also, the growth with CAKI-1 renal is 23.6%; with A498 renal it was -0.548% (active); in the assay with CCRF-CEM leukemia, 8.7% (active); with RPMI-8226 leukemia, 15%; in the assay with OVCAR-8 ovarian, 43.9%; in the assay on OVCAR-5 ovarian it was 44.5%. The growth in the assay with OVCAR-4 ovarian is 56.6%; with SK-OV-3 ovarian, 33.7%; with IGROV1 ovarian, 27.9%; in the assay on OVCAR-3 ovarian, -55.7% (active); in the assay on NCI/ADR-RES ovarian it was -30.4% (active).
For the compound `Cc1ccc(C(=O)CSc2nc(-c3ccc(Br)cc3)c(C#N)c(=O)[nH]2)cc1`, the growth is 106% with SK-MEL-2 melanoma; 106% in the assay on EKVX NSCLC; 99.5% with SN12C renal; 88.5% in the assay with UO-31 renal; 103% in the assay on TK-10 renal; 110% in the assay with ACHN renal. Further, the growth in the assay with CAKI-1 renal is 87.2%; in the assay with A498 renal, 65.1%; in the assay with CCRF-CEM leukemia, 105%; with RPMI-8226 leukemia it was 101%; with OVCAR-8 ovarian, 88.8%; in the assay on OVCAR-5 ovarian, 105%. For the same compound, the growth in the assay on OVCAR-4 ovarian was 85.9%; in the assay on SK-OV-3 ovarian, 104%; in the assay with IGROV1 ovarian it was 99.3%; in the assay on OVCAR-3 ovarian it was 99.7%; in the assay with HS 578T breast it was 93%; in the assay with NCI/ADR-RES ovarian, 97.5%.
Turning to `CN1C(=O)N(C)C2C1NN=c1s/c(=C\c3ccccc3)c(=O)n12` (stereo not drawn), the growth in the assay on SK-MEL-2 melanoma was 48.4%; in the assay with EKVX NSCLC it was 78.5%; with SN12C renal, 50.1%; with UO-31 renal it was 44.8%; in the assay on TK-10 renal, 10%; with ACHN renal, 29.4%. In addition, the growth with CAKI-1 renal was 33.5%; with A498 renal, 4.23% (active); in the assay on CCRF-CEM leukemia, 42.2%; in the assay with RPMI-8226 leukemia it was 61.6%; in the assay with OVCAR-8 ovarian, 60%; with OVCAR-5 ovarian, 66.6%. The growth in the assay on SK-OV-3 ovarian is 47.6%; in the assay with IGROV1 ovarian, 46.4%; in the assay on OVCAR-3 ovarian, 8.76% (active); in the assay on HS 578T breast, 40.7%; in the assay with NCI/ADR-RES ovarian it was 32.5%.
`Fc1cnc(NC2CC2)nc1-c1cnc2ccc(N3CCOCC3)cn12`: the growth is -34.1% (active) in the assay with SK-MEL-2 melanoma; -19.5% (active) in the assay with EKVX NSCLC; 8.74% (active) in the assay on SN12C renal; 7.85% (active) with UO-31 renal; 6.32% (active) with TK-10 renal; 3.03% (active) with ACHN renal. The growth in the assay with CAKI-1 renal is 4.17% (active); in the assay on A498 renal, -29.5% (active); in the assay with CCRF-CEM leukemia, 6.3% (active); in the assay with OVCAR-8 ovarian, 9.65% (active); with OVCAR-5 ovarian, -4.33% (active); with OVCAR-4 ovarian it was -1.69% (active). Besides, the growth was 20.6% in the assay on SK-OV-3 ovarian; 4.44% (active) in the assay with IGROV1 ovarian; 4.44% (active) with OVCAR-3 ovarian; -7.95% (active) in the assay on HS 578T breast; 7.33% (active) in the assay with NCI/ADR-RES ovarian.
Regarding `COc1ccc2nc(NNC(=O)c3cnccn3)c3cccn3c2c1`, the growth is 46.1% in the assay on SK-MEL-2 melanoma; 2.79% (active) in the assay on EKVX NSCLC; 8.52% (active) in the assay on SN12C renal; -17% (active) with UO-31 renal; 30.7% in the assay with TK-10 renal; -22.8% (active) with ACHN renal. Further, the growth with CAKI-1 renal was 4.46% (active); in the assay with A498 renal, -11.5% (active); with CCRF-CEM leukemia it was 1.48% (active); with RPMI-8226 leukemia, 0.953% (active); in the assay on OVCAR-8 ovarian, 5.98% (active); with OVCAR-5 ovarian, 4.68% (active). Further, the growth with OVCAR-4 ovarian was -7.44% (active); in the assay on SK-OV-3 ovarian it was -1.5% (active); with IGROV1 ovarian, -35% (active); with OVCAR-3 ovarian, 1.47% (active); with HS 578T breast it was 43.8%; with NCI/ADR-RES ovarian, -13.4% (active).
`O=C(Nc1ccc(-n2cc(-c3ccncc3)c(-c3ccc(Cl)c(O)c3)n2)cc1)N1CCOCC1`: the growth with SK-MEL-2 melanoma is 110%; with EKVX NSCLC, 102%; in the assay on SN12C renal it was 99.2%; in the assay with UO-31 renal it was 75.6%; in the assay with TK-10 renal it was 117%; in the assay on ACHN renal, 97.6%. In addition, the growth in the assay with CAKI-1 renal is 105%; with A498 renal, 121%; with CCRF-CEM leukemia it was 112%; with RPMI-8226 leukemia, 106%; with OVCAR-8 ovarian, 105%; with OVCAR-5 ovarian, 101%. Further, the growth in the assay on OVCAR-4 ovarian is 104%; in the assay with SK-OV-3 ovarian, 96.4%; in the assay with IGROV1 ovarian, 97.3%; with OVCAR-3 ovarian it was 109%; in the assay with HS 578T breast it was 105%; in the assay on NCI/ADR-RES ovarian, 106%.
